# SMN2 splice up: SMN2 splice variant enhancement | HEK293 SMN2-luciferase splicing reporter, luminescence, 30-36 h | Potency, µM (highest dose often 46.1 µM), without a hit: top-dose activity change, positive = activation, hits mostly activators | hit rate 2.8% among 210,000 | AID 1458; further: % of control where 0% means no effect; nearly all actives have a fitted effect of over 55% in size
#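 HEK293 cells carry an SMN2 […]–luciferase reporter in which exon 7 inclusion puts luciferase in frame. Cells were plated 10-12 h before compound addition, then incubated 30-36 h at 37C. ONE-Glo luminescence was read; sodium butyrate at 4.5 mM final served as control.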
# Rab9 prom act: activators of Rab9 promoter. Potency, µM (highest dose often 9.22 µM), inactives show at the highest dose activation, negative = inhibition, usual class: activators. AID 485297. Huh7 Rab9 promoter-luciferase reporter, luminescence, 24 h. hit rate 2.8% among 320,000; further: % of control where 0% means no effect; nearly all actives have a fitted effect of over 60% in size
#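 Stable Rab9-luc Huh7, 1500 cells/well, 2 h settle; cmpd in DMSO, 24 h, 37 °C/5% CO2; luciferase reagent 10 min RT; luminescence.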
# ELG1 genotox: genotoxicity induction in ELG1-luciferase HEK293T cells; HEK293T ELG1-luciferase reporter, luminescence, 16 h; Potency, µM (titrated, usually from 46 µM), for the others: at the top dose activity change, positive = activation, actives largely listed as activators; hit rate 1.3% among 330,000; AID 504466; further: % of control where 0% means no effect; nearly all actives have a fitted effect of over 60% in size
#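 Genotoxic stress is detected as increased luminescence from luciferase-tagged ELG1 in HEK293T cells, measured with ONE-Glo after a 16 hr treatment at 37 °C.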
# NPC1 promoter act: activates the NPC1 promoter. Huh7 NPC1 promoter luciferase reporter, 24 h. hit rate 2.4% among 320,000. AID 485313. Potency, µM (top dose mostly 9.22 µM), inactives show top-dose activation, actives largely listed as activators; further: % of control where 0% means no effect; nearly all actives have a fitted effect of over 60% in size
#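 Luminescence from an NPC1 promoter-driven luciferase reporter in stably transfected Huh7 cells was measured after 24 h compound treatment at 37 °C, followed by 10 min ambient incubation with luciferase detection reagent.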
# FLuc modulator: inhibits or activates purified firefly luciferase, miR-21 counter-screen. P08659. purified FLuc, Km substrates, luminescence inhibition. Potency, µM (series often up to 57.5 µM), without a hit: at the highest dose activity change, negative = inhibition, actives largely listed as inhibitors. hit rate 6.9% among 360,000. AID 588342;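 further: plate controls were vehicle for no effect and reference inhibitor for full effect; nearly all actives have a fitted effect of over 55% in size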
# Target sequence (P08659 whole entry, looked up): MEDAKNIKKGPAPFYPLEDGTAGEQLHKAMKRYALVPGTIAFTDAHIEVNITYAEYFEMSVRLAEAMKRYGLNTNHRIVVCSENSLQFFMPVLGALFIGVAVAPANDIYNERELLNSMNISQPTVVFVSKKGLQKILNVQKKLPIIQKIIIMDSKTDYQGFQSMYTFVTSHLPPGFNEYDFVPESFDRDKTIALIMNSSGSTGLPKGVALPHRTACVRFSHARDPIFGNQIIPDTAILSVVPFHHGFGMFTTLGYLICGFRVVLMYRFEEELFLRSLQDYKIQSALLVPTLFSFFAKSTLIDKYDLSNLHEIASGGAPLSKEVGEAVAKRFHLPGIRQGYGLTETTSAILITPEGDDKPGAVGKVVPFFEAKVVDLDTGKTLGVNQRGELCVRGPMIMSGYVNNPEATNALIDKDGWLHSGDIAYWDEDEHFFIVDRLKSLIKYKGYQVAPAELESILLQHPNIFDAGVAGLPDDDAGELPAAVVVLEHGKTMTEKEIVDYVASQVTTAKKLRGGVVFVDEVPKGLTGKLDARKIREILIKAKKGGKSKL
#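 Purified P. pyralis luciferase, 10 nM final, with Km-level 10 uM D-luciferin and 10 uM ATP in 50 mM Tris acetate pH 7.5, 10 mM Mg acetate, 0.01% Tween-20, 0.05% BSA; 6-point qHTS titration about 60 µM downward; luminescence read.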
# ELG1 DNA repair: ELG1-dependent DNA repair inhibition | AID 504467 | HEK293T ELG1-luciferase reporter, luminescence, 16 h; DNA damage induced by 5-fluorouridine | hit rate 2.3% among 330,000 | Potency, µM (top dose mostly 46.1 µM), for the others: at the top dose activity change, negative = inhibition, most hits filed as inhibitors; further: on the % scale 0 is the no-effect control and ±100 the full control effect; nearly all actives have a fitted effect of over 55% in size
#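 Overnight (16 hr) co-exposure of 2,000 cells/well to 5-fluorouridine and compound at 37 °C preceded detection. Luciferase was quantified via ONE-Glo luminescence; loss of signal denotes inhibition.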
# * hit, by the source's call; ? = inconclusive; / = not tested or not shown; [ ] = remark or other dose. This is a sample that favours compounds with a hit; in the whole collection about 9.3% have one here. The call rests on the fitted dose curve; in most records, active means well fitted curve in the direction sought with a large enough effect; inconclusive means small, poorly fitted or top-dose-only effect, or another doubt; inactive means no such curve, though single readings can be large; an effect the other way counts as inactive or inconclusive. Potency means the concentration at half of the fitted maximal effect.
SMILES,SMN2 splice up,Rab9 prom act,ELG1 genotox,NPC1 promoter act,FLuc modulator,ELG1 DNA repair
O=C(Nc1c(C(=O)N2CCN(c3ccccn3)CC2)oc2ccccc12)c1ccc([N+](=O)[O-])cc1,/,3%,-3%[9.26 µM],2%,6.7µM*,-7%
O=C(Nc1ccc2c(c1)OCO2)c1cnn2cccnc12,11µM*,1.6µM*,4.1µM*,2.2µM*,9.5µM*,?
Cc1ccnc(-n2c(C)cc(/C=N/NC(=O)COc3cccc4cccnc34)c2C)c1,/,-3%,-2%,1%,13µM*,8%
CCOc1ccc(S(=O)(=O)N(C)c2ccc(OCC(=O)NCC3CCCCC3)cc2)cc1,/,/,-7%,/,/,26µM*
O=S(=O)(c1ccc(NC(=S)NN=C2CCCCC2)cc1)N1CCOCC1,10%,-1%,0%,-10%,2%,7%
Oc1ccc2oc3c(c2c1)CCCC3,-6%,3%,2%,1%,?,0%
COC(=O)c1ccc(NS(=O)(=O)N(C)C)cc1,21%,-11%,1%,0%,-2%,18%
CCCc1nc2ccc(NC(=O)c3cccs3)cc2c(=O)n1Cc1ccccc1Cl,1%[1.84 µM],2%,-1%,-2%,11%,?
CCC1CCc2c(sc(NC(=O)c3cnccn3)c2C(N)=O)C1 (stereo unspecified),/,25%,15%,26%,2.4µM*,?
Clc1ccc(-c2nc(-c3cnccn3)no2)cc1,/,0.71µM*,?,0.56µM*,2.4µM*,?
O=C(N/N=C/c1c[nH]c2ccccc12)c1sc2ccccc2c1Cl,?,?,?,12%,12µM*,?
O=CN/C=C/c1cc(F)cc(F)c1F,-1%,/,/,/,/,/
Cc1cccn2c(=O)c(C=C(C#N)C#N)c(N3CCN(c4cccc(Cl)c4)CC3)nc12,/,-14%,-11%,0%,-2%,?
O=C(N/C(=C\c1cccs1)C(=O)N1CCOCC1)c1ccco1,2%,-13%,-3%,2%,4%,-6%
CN(C)CC#Cc1cncc(C(=O)NNC(=O)Nc2ccc(Cl)cc2)c1,/,2%,0%,4%,24µM*,0%
Cc1c(CC(=O)N2CCC(C(N)=O)CC2)c(=O)oc2cc3c(cc12)CCC1(CCCCC1)O3,/,-6%,-5%,6%,19µM*,-27%
COc1cc(/C=C2\SC(=N)N(c3ccc(F)cc3)C2=O)ccc1O,-20%,-8%,9%,1%,-5%,?
CN(c1ccccc1)S(=O)(=O)c1cccc(C(=O)OCC(=O)NCCCN2CCCC2=O)c1,-5%,0%,0%,-5%,2%,5%
CCCn1c(NC(=O)CCNC(=O)c2ccccc2Cl)nc2ccccc21,/,-1%,-1%,3%,0%,21µM*
CCCCNC(=O)c1ccc2c(c1)S(=O)(=O)c1ccccc1C2=O,/,-5%,11%,-4%,15µM*,18%
Cc1ccc(C(=O)Nc2nc(-c3nnn(-c4cccc(Cl)c4C)c3C)ns2)cc1C,/,/,/,/,-8%,/
CN1C(=O)/C(=C/C=C2\SCCN2C)SC1=S,2.5µM*,3.2µM*,?,2.5µM*,1.9µM*,?
CCOC(=O)c1nc2ccccc2s1,-17%,15%,?,9%,13µM*,?
O=C(Nc1ccc(CN2CCOCC2)cc1)c1ccc(Cl)cc1,/,?,?,?,17µM*,?
COc1cccc2c1Oc1ncccc1N(c1ccc(C(=O)NCc3ccccc3C)s1)C2,/,/,/,/,-3%,/
SMILES,SMN2 splice up,Rab9 prom act,ELG1 genotox,NPC1 promoter act,FLuc modulator,ELG1 DNA repair
CC(=O)Nc1ccc(S(=O)(=O)Nc2cccc(-c3cn4c(n3)SCC4)c2)cc1,-30%,-9%,0%,1%,4%,-3%
C/C(=N/NC(=O)CN(c1ccccc1)S(=O)(=O)c1ccccc1)c1ccccc1O,/,-21%,-1%,-30%,-6%,13µM*
O=C(O)c1ccc(N=NNc2cccc([N+](=O)[O-])c2)cc1,11µM*,0.63µM*,?,0.89µM*,2.4µM*,?
N#C/C(=C\Nc1ccc2c(c1)OCCO2)C(=O)NCc1ccco1,/,-8%,1%,1%,?,29%
CCOc1cc(/C=C2\C(=O)N(CCC#N)N=C2C)ccc1OCC(N)=O,27%,-8%,2%,-1%,-14%,16%
O=C(CCc1nc2ccccc2s1)OCC(=O)c1ccccc1,18%,22%,13%,14%,19µM*,?
CCOC(=O)c1c(NC(=O)c2ccc(N3C(=O)[C@@H]4[C@H](C3=O)[C@H]3C=C[C@@H]4C3)cc2)sc2c1CC(C)CC2 (stereo partly specified),-5%,-3%,-3%,-3%,-1%,-8%
CCc1ccc(C(C(=O)NCCOC)N(C(=O)Cn2nnc3ccccc32)c2cccnc2)cc1 (stereo unspecified),-8%,-10%,0%,-4%,-1%,12%
COC(=O)c1ccc(-c2sc3nc(N4CCOCC4)c4c(c3c2N)CC(C)(C)OC4)o1,32µM*,0%,1%,1%,-2%,5.2µM*
CC1CCCN(C2(O)C(=O)Nc3c(C(F)(F)F)cccc32)C1 (stereo unspecified),/,-4%,-1%,1%,-2%,8%
CCc1ccc(NC(=O)CSc2nnc3[nH]c(=O)cc(-c4ccccc4)n23)cc1,/,/,/,/,1.5µM*,/
CCC(=O)Nc1ccc(S(=O)(=O)Nc2ccc(Cl)nn2)cc1,19%,-3%,2%,-6%,0%,0%
C/C=C\C=C/C(=O)Nc1cccc(C2=NOC3(C2)C[C@@H](C(N)=O)N(C(=O)CCCCC)C3)c1 (stereo partly specified),/,-5%,2%,-39%,13µM*,7%
COc1ccc2oc(=O)c(C(=O)Nc3cccc(C(=O)O)c3)cc2c1,0.79µM*,/,/,/,-101%,/
Oc1[nH]c2ccccc2c1N=Nc1nncc2ccccc12,/,3.5µM*,7%,?,7.6µM*,?
Cc1cc(C(=O)NN=C2CCCCC2)c2ccccc2n1,-14%,-6%,-1%,-1%,4%,-2%
CCCC(=O)Nc1cccc(-c2nc3cc(C)c(C)cc3o2)c1C,?,/,/,/,0.27µM*,/
Cc1cccc(C)c1NC(=O)c1ccc2c(c1)CCN2S(C)(=O)=O,/,-15%,-4%,0%,5%,-15%
CN(C)/C=C(\C(=O)c1ccccc1)c1nnnn1-c1ccccc1,/,-3%,0%,-4%,-1%,-3%
Cc1ccccc1NC(=O)CSc1ccc(-c2ccco2)nn1,-3%,-1%,-1%,-1%,?,-21%
Cc1ccc(/C=N/NC(=O)c2nnn(-c3nonc3N)c2-c2ccccc2)o1,/,2%,4%,-2%,-14%,7%
Cc1cc(SCC#N)n2nc(C)c(-c3ccccc3)c2n1,-31%,-4%,-8%,-4%,?,23µM*

# Compound activity from PubChem BioAssay.
